Where “and” joins values, the source holds several entries; their conditions need not be identical. Equal values may be shown once. Records with an inconclusive call do not appear. Calls of active or inactive are those of the source. Unless noted, calls follow the shape of the full dose curve.
Legend:
[1] = qHTS assay for small molecule agonists of retinoid X receptor alpha signaling (AID 588544); conditions: HEK293T RXRa-UAS-bla, beta-lactamase reporter, 18 h; 530 nm emission;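 as to activation: 0% = DMSO basal wells and 100% = reference agonist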
[2] = biological target: Retinoic acid receptor RXR-alpha (Homo sapiens) (UniProt P19793); experiment: as above; conditions: HEK293T RXRa-UAS-bla, beta-lactamase reporter, 18 h; series mostly up to 76.7 µM
Sequence of Retinoic acid receptor RXR-alpha (Homo sapiens) (P19793 whole entry, looked up): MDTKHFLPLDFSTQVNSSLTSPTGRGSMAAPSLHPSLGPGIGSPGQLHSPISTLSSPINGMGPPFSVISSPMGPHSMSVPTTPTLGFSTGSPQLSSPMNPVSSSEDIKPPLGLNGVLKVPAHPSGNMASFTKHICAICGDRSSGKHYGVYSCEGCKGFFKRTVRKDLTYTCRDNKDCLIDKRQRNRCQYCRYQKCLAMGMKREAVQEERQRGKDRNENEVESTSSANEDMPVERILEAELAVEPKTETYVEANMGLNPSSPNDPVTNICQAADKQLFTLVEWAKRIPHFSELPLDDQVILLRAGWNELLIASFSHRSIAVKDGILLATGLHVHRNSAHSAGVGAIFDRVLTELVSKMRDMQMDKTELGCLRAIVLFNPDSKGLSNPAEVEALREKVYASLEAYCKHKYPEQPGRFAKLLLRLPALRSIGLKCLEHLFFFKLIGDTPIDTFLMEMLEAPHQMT

[3] = biological target: Thyroid hormone receptor beta (Homo sapiens) (UniProt P10828); experiment: qHTS assay for small molecule agonists of thyroid hormone receptor beta signaling (AID 588545); conditions: TR-UAS-bla GripTite HEK 293, beta-lactamase ratio, agonist mode, 18 h, percent of T3 response, DMSO as zero; series mostly up to 76.7 µM;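 also: 0% = DMSO only and 100% = 10 nM T3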
Sequence of Thyroid hormone receptor beta (Homo sapiens) (P10828 whole entry, looked up): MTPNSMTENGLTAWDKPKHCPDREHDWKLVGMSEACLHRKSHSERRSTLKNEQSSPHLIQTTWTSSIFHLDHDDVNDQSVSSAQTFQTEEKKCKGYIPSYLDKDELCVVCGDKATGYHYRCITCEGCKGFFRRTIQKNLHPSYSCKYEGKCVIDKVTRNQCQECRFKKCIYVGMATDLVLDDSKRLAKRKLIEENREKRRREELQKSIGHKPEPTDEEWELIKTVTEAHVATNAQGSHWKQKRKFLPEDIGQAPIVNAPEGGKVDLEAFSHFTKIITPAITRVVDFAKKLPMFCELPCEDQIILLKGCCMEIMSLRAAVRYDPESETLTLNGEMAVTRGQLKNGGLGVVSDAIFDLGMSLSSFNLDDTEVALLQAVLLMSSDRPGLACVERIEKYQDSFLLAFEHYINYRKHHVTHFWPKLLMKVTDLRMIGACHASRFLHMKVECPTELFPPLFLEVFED
Outline: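 Beta-lactamase reporter activity under TR response element control is measured in HEK 293 cells after 18 hrs compound exposure. Signal is ratiometric CCF4 fluorescence, 460/530 nm.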

[4] = qHTS assay for small molecule antagonists of retinoid X receptor alpha signaling (AID 588546; active = well fitted inhibition curve with a large enough effect in the signal ratio, with a control signal flat, not every such curve was filed as active; the % refers to the signal ratio;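 also: cells stimulated with 9-cis-retinoic acid as agonist; % is scaled to controls: 0 for no effect and ±100 for the full control effect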); conditions: HEK293T RXRa-UAS-bla, beta-lactamase ratio, antagonist mode; measured here: W530 green channel, cytotoxicity proxy
Outline: (§1)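 Beta-lactamase reporter inhibition, read as CCF4 fluorescence ratio (ex 405, em 460/530 nm) after 2 h at RT. HEK293T UAS-bla cells, 2500/well, were stimulated with 9-cis-RA at 500 or 100 nM final alongside test compound for 18 h at 37 C.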

[5] = biological target: Retinoic acid receptor RXR-alpha (Homo sapiens) (UniProt P19793); experiment: as above; conditions: HEK293T RXRa-UAS-bla, beta-lactamase ratio, antagonist mode
Outline: as §1

[6] = biological target: Thyroid hormone receptor beta (Homo sapiens) (UniProt P10828); experiment: qHTS assay for small molecule antagonists of thyroid hormone receptor beta signaling (AID 588547; active = well fitted inhibition curve with a large enough effect in the signal ratio, with a control signal flat, not every such curve was filed as active; the % refers to the signal ratio;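 also: cells stimulated with 0.4 nM T3 agonist during compound exposure; % is scaled to controls: 0 for no effect and ±100 for the full control effect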); conditions: TR-UAS-bla HEK293, beta-lactamase ratio, antagonist mode, 18 h
Outline: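 Inhibition of T3-driven (0.4nM final) beta-lactamase reporter activity was measured over 0.59 nM to 92 uM compound after 18 h at 37 C. The cells were GripTite HEK293 TR-UAS-bla in charcoal/dextran-stripped serum, with CCF4 ratio read-out and IC50 from Hill fits.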

[7] = biological target: Voltage-gated inwardly rectifying potassium channel KCNH2 (Homo sapiens) (UniProt Q12809); experiment: qHTS Assay for Small Molecule Inhibitors of the Human hERG Channel Activity (AID 588834; active = well fitted inhibition curve with a large enough effect;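 also: top concentration of the series differs between compounds; % is scaled to controls: 0 for no effect and ±100 for the full control effect; lower thallium flux fluorescence means stronger hERG block; nearly all actives have a fitted effect of over 50% in size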); conditions: U2OS BacMam hERG, FluxOR thallium flux fluorescence; series mostly up to 92.2 µM
Sequence of Voltage-gated inwardly rectifying potassium channel KCNH2 (Homo sapiens) (Q12809 whole entry, looked up): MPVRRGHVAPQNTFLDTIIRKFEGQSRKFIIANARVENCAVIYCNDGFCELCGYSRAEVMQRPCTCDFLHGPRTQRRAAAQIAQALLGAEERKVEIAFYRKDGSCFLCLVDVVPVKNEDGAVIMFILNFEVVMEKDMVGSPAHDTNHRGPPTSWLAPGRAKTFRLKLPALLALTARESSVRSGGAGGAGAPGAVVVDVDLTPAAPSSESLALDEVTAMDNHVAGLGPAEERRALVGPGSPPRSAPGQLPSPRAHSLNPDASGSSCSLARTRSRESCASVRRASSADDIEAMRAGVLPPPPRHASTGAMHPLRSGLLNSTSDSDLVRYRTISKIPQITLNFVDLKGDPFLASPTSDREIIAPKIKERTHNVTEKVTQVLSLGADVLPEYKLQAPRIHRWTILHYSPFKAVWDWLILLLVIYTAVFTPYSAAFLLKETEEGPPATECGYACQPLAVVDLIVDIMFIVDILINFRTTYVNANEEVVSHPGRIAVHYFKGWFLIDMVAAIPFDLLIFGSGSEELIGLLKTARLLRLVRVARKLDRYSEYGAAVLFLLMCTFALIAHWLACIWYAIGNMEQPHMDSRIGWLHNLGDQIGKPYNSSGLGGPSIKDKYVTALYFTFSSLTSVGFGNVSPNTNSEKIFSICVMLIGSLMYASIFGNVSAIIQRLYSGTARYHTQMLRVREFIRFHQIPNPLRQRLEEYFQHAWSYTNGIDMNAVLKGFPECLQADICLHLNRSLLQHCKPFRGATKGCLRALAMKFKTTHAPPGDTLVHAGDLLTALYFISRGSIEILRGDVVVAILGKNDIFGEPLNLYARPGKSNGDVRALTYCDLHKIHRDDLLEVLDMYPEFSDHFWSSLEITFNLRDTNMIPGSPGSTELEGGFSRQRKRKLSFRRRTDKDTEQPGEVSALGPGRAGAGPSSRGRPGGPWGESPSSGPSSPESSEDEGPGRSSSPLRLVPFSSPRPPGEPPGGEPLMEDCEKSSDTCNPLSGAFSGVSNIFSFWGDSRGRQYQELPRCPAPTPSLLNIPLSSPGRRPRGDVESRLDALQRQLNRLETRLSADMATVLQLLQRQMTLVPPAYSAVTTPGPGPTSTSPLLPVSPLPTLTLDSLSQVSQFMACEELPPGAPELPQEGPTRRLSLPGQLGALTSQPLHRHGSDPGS
Outline: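 Blockade is seen as reduced FluxOR thallium-flux fluorescence in U2OS cells expressing hERG from a BacMam construct, in Opti-MEM with 2% FCS. Concentration-response data fitted to the Hill equation for AC50.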

[8] = qHTS assay for small molecule agonists of the antioxidant response element (ARE) signaling pathway (AID 651741; active = well fitted activation curve with a large enough effect in the signal ratio; the % refers to the signal ratio; also: potency is read from the fitted curve at half-maximal effect; as to activation: % of control where 0% means no effect); conditions: HepG2 ARE-bla reporter, beta-lactamase FRET ratio, 16 h; series mostly up to 96 µM
Outline: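 Seeding 2,000 ARE-bla HepG2 cells per well preceded a 5 h incubation at 37 C/5% CO2 and a 16 h compound exposure at 37 C. Beta-lactamase reporter activity was then quantified by fluorescence after 2 h with LiveBLAzer B/G FRET substrate.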

[9] = qHTS assay for small molecule activators of the p53 signaling pathway (AID 651743; active = well fitted activation curve with a large enough effect in the signal ratio, not every such curve was filed as active; the % refers to the signal ratio; also: % of control where 0% means no effect); conditions: HCT-116 p53RE-bla, beta-lactamase FRET ratio, 16 h; stronger effect = higher value
Outline: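 Screen for p53 pathway agonists uses stably transfected p53RE-bla HCT-116 cells, 4,000 per well, treated 16 h at 37 C with compounds in DMSO.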

[10] = qHTS assay for small molecule activators of the nuclear factor-kappa B (NF-kB) signaling pathway (AID 651749; active = well fitted activation curve with a large enough effect in the signal ratio; the % refers to the signal ratio; also: % of control where 0% means no effect); conditions: NF-kB-bla ME-180 cells, beta-lactamase FRET ratio, 16 h; stronger effect = higher value
Outline: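 Stably transfected ME-180 line; NF-kB response element upstream of beta-lactamase. Treatment: compound or DMSO, 16 hr. Detection: fluorescent FRET substrate.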

With NC(=O)c1ccccc1[N+](=O)[O-] as the compound, how does the max response [1] read?
The max response was -9.31%.

What about the outcome [2] of the same compound?
The outcome was “inactive”.

What about the outcome [3] of the same compound?
The outcome was “inactive”.

What about the max response [4] of the same compound?
Its max response is 3.46%.

And the max response [5]?
Its max response is 0.827% (inactive).

What about the activity change % (negative = inhibition) [6] of the same compound?
The activity change % (negative = inhibition) was 5.01% (inactive).

What about the Potency [7] of the same compound?
Its Potency is “inactive”.

And the Potency [8]?
The Potency was “inactive”.

And the activation [9]?
Its activation is -0.853% (inactive).

And the activation [10]?
Its activation is -0.661% (inactive).

With Nc1cc([N+](=O)[O-])ccc1C(=O)O as the compound, how does the max response [1] read?
The max response was 8.72% and -23.6%.

What about the outcome [2] of the same compound?
Its outcome is “inactive”.

What about the outcome [3] of the same compound?
Its outcome is “inactive”.

What about the max response [4] of the same compound?
Its max response is -12.5% and -8.81%.

And the max response [5]?
Its max response is 19.8% (inactive) and -9.41% (inactive).

And the activity change % (negative = inhibition) [6]?
The activity change % (negative = inhibition) was 7.18% (inactive) and -9.31% (inactive).

And the Potency [7]?
Its Potency is “inactive”.

What about the activation [9] of the same compound?
Its activation is -3.96% (inactive) and 3.5% (inactive).

For Cc1ccc(C(=O)O)cc1, which max response [1] is on record?
Its max response is 4.67%.

And the outcome [2]?
Its outcome is “inactive”.

And the outcome [3]?
Its outcome is “inactive”.

And the max response [4]?
The max response was -2.83%.

What about the max response [5] of the same compound?
Its max response is -5.24% (inactive).

What about the activity change % (negative = inhibition) [6] of the same compound?
Its activity change % (negative = inhibition) is 18.4% (inactive).

And the Potency [7]?
The Potency was “inactive”.

And the activation [9]?
The activation was -5.46% (inactive).

For BrC/C=C/CBr, which max response [1] is on record?
Its max response is 2.54%.

What about the outcome [2] of the same compound?
Its outcome is “inactive”.

What about the outcome [3] of the same compound?
Its outcome is “inactive”.

And the max response [4]?
The max response was -0.458%.

What about the max response [5] of the same compound?
Its max response is -9.94% (inactive).

And the activity change % (negative = inhibition) [6]?
The activity change % (negative = inhibition) was 15.3% (inactive).

And the Potency [7]?
Its Potency is “inactive”.

And the Potency [8]?
The Potency was 42.2 µM (active).

And the activation [9]?
The activation was 0.265% (inactive).

And the activation [10]?
The activation was 0.2% (inactive).

With O=[N+]([O-])c1cccc(C(F)(F)F)c1 as the compound, how does the max response [1] read?
The max response was -15.5%.

What about the outcome [2] of the same compound?
The outcome was “inactive”.

And the outcome [3]?
The outcome was “inactive”.

What about the max response [4] of the same compound?
Its max response is -3.15%.

What about the max response [5] of the same compound?
The max response was -2.39% (inactive).

And the activity change % (negative = inhibition) [6]?
Its activity change % (negative = inhibition) is 8.91% (inactive).

What about the Potency [7] of the same compound?
The Potency was “inactive”.

What about the activation [9] of the same compound?
Its activation is 2.87% (inactive).

With FC(F)(F)c1cccc(Cl)c1 as the compound, how does the max response [1] read?
The max response was -1.24%.

And the outcome [2]?
The outcome was “inactive”.

And the outcome [3]?
Its outcome is “inactive”.

What about the max response [4] of the same compound?
Its max response is 3.78%.

What about the max response [5] of the same compound?
The max response was 6.29% (inactive).

What about the activity change % (negative = inhibition) [6] of the same compound?
The activity change % (negative = inhibition) was -4.74% (inactive).

And the Potency [7]?
Its Potency is “inactive”.

What about the activation [9] of the same compound?
The activation was -1.63% (inactive).

Which max response [1] does the source give for CC(O)COC(C)(C)C (stereo not drawn) here?
The max response was -7.25%.

And the outcome [2]?
The outcome was “inactive”.

What about the outcome [3] of the same compound?
Its outcome is “inactive”.

And the max response [4]?
Its max response is 0.664%.

And the max response [5]?
Its max response is -2.68% (inactive).

What about the activity change % (negative = inhibition) [6] of the same compound?
Its activity change % (negative = inhibition) is -13.8% (inactive).

And the Potency [7]?
The Potency was “inactive”.

And the Potency [8]?
The Potency was “inactive”.

And the activation [9]?
The activation was -6.33% (inactive).

And the activation [10]?
The activation was -0.964% (inactive).

What does the source list for CCC=O?
max response [1]: 2.22%; outcome [2]: inactive; outcome [3]: inactive; max response [4]: -6.66%; max response [5]: 0.991% (inactive); activity change % (negative = inhibition) [6]: -3.74% (inactive); Potency [7]: inactive; Potency [8]: inactive; activation [10]: -1.21% (inactive)

Which max response [1] does the source give for Cc1ccc(C)c(N)c1 here?
Its max response is 7.96%.

What about the outcome [2] of the same compound?
The outcome was “inactive”.

What about the outcome [3] of the same compound?
Its outcome is “inactive”.

What about the max response [4] of the same compound?
Its max response is -10.5%.

What about the max response [5] of the same compound?
Its max response is 21.7% (inactive).

And the activity change % (negative = inhibition) [6]?
Its activity change % (negative = inhibition) is -4.28% (inactive).

What about the Potency [7] of the same compound?
The Potency was “inactive”.

What about the Potency [8] of the same compound?
Its Potency is “inactive”.

And the activation [9]?
The activation was -2.64% (inactive).

What about the activation [10] of the same compound?
Its activation is 0.0574% (inactive).

What does the source list for CC(C)(O)CCC(C)(C)O?
max response [1]: -8.68%; outcome [2]: inactive; outcome [3]: inactive; max response [4]: -5.49%; max response [5]: 1.42% (inactive); activity change % (negative = inhibition) [6]: 4.09% (inactive); Potency [7]: inactive; activation [9]: -3.36% (inactive)

What does the source list for CCC(C)(C)OC?
max response [1]: 10.3%; outcome [2]: inactive; outcome [3]: inactive; max response [4]: -18.1%; max response [5]: 17% (inactive); activity change % (negative = inhibition) [6]: -6.68% (inactive); Potency [7]: inactive; Potency [8]: inactive; activation [10]: -0.279% (inactive)

Source: PubChem BioAssay (NCATS)
